Laboratory results as given in PubChem BioAssay AID1159580 (chemical genetic matrix, 2015).
In all, about 5,500 compounds went through this assay and about 2,000 (36%) were called active. Another 18% or so got no clear call; they are omitted. Cut-off read from the data, not from the text of the source: active = normalized growth mostly below about 0.91 (no sharp cut-off); inconclusive = no clear call, values can overlap the other calls; inactive = mostly above about 0.92. The list shows a part of the results.

Assay: chemical genetic growth profiling, strain panel (AID 1159580);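 note: tested at 20 µM; growth read once vehicle control cultures reached saturation at 30 °C; 1 = growth at the plate median or of vehicle wells; lower values mean less growth of the strain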
Conditions: growth OD

Measured: normalized growth

CC(=O)C1CCC2C3CCC4C[C@H](O)CCC4(C)C3C[C@H](O)C12C (some centres not stated)
inactive: S. cerevisiae deletion strains, locus YJL187C, strain SWE1, stronger effect = lower value 0.965 | S. cerevisiae deletion strains, locus YJR066W, strain TOR1, stronger effect = lower value 0.923 | S. cerevisiae deletion strains, locus YKL009W, strain mrt4, stronger effect = lower value 1.02 | S. cerevisiae deletion strains, locus YKL068W, stronger effect = lower value 0.992 | S. cerevisiae deletion strains, locus YKL085W, strain MDH1 (second series), stronger effect = lower value 0.987 | S. cerevisiae deletion strains, locus YKL085W, strain MDH1, stronger effect = lower value 0.987 | S. cerevisiae deletion strains, locus YKL160W, strain elf1, stronger effect = lower value 0.964 | S. cerevisiae deletion strains, locus YKR001C, strain vps1, stronger effect = lower value 1.04 | S. cerevisiae deletion strains, locus YKR026C, strain gcn3, stronger effect = lower value 0.962 | S. cerevisiae deletion strains, locus YKR091W, strain srl3, stronger effect = lower value 0.972 | S. cerevisiae deletion strains, locus YLL001W, strain dnm1, stronger effect = lower value 0.98 | S. cerevisiae deletion strains, locus YLL026W, stronger effect = lower value 0.968 | S. cerevisiae deletion strains, locus YLL041C, strain sdh2, stronger effect = lower value 0.963 | S. cerevisiae deletion strains, locus YLR027C, strain aat2, stronger effect = lower value 0.985 | S. cerevisiae deletion strains, locus YLR039C, strain RIC1, stronger effect = lower value 1.21 | S. cerevisiae deletion strains, locus YLR058C, strain SHM2, stronger effect = lower value 1.05 | S. cerevisiae deletion strains, locus YLR102C, strain apc9, stronger effect = lower value 1.01 | S. cerevisiae deletion strains, locus YLR113W, strain HOG1, stronger effect = lower value 1.12 | S. cerevisiae deletion strains, locus YLR221C, strain rsa3, stronger effect = lower value 0.984 | S. cerevisiae deletion strains, locus YLR258W, strain gsy2, stronger effect = lower value 0.962 | S. cerevisiae deletion strains, locus YLR262C, strain YPT6 (second series), stronger effect = lower value 0.991 | S. cerevisiae deletion strains, locus YLR262C, strain YPT6, stronger effect = lower value 1.19 | S. cerevisiae deletion strains, locus YLR268W, strain sec22, stronger effect = lower value 1.02 | S. cerevisiae deletion strains, locus YLR320W, strain mms22, stronger effect = lower value 0.99 | S. cerevisiae deletion strains, locus YLR330W, strain CHS5, stronger effect = lower value 1.03 | S. cerevisiae deletion strains, locus YLR342W, strain FKS1, stronger effect = lower value 0.977 | S. cerevisiae deletion strains, locus YLR357W, strain rsc2, stronger effect = lower value 0.98 | S. cerevisiae deletion strains, locus YLR370C, strain arc18, stronger effect = lower value 0.98 | S. cerevisiae deletion strains, locus YLR371W, strain rom2, stronger effect = lower value 1.02 | S. cerevisiae deletion strains, locus YLR384C, strain iki3, stronger effect = lower value 0.97 | S. cerevisiae deletion strains, locus YLR418C, strain cdc73, stronger effect = lower value 1.07 | S. cerevisiae deletion strains, locus YML016C, strain PPZ1, stronger effect = lower value 1.03 | S. cerevisiae deletion strains, locus YML032C, strain rad52, stronger effect = lower value 1.01 | S. cerevisiae deletion strains, locus YML120C, strain ndi1, stronger effect = lower value 1 | S. cerevisiae deletion strains, locus YML124C, strain tub3, stronger effect = lower value 0.998 | S. cerevisiae deletion strains, locus YMR058W, strain fet3, stronger effect = lower value 0.968 | S. cerevisiae deletion strains, locus YMR078C, strain ctf18, stronger effect = lower value 0.989 | S. cerevisiae deletion strains, locus YMR125W, strain sto1, stronger effect = lower value 0.943 | S. cerevisiae deletion strains, locus YMR129W, stronger effect = lower value 0.973 | S. cerevisiae deletion strains, locus YMR205C, strain PFK2, stronger effect = lower value 0.987 | S. cerevisiae deletion strains, locus YMR223W, strain ubp8, stronger effect = lower value 1.03 | S. cerevisiae deletion strains, locus YMR231W, strain pep5, stronger effect = lower value 0.978 | S. cerevisiae deletion strains, locus YMR307W, strain GAS1, stronger effect = lower value 1.34 | S. cerevisiae deletion strains, locus YNL067W, strain RPL9B, stronger effect = lower value 1.02 | S. cerevisiae deletion strains, locus YNL071W, strain lat1, stronger effect = lower value 0.975 | S. cerevisiae deletion strains, locus YNL183C, strain NPR1, stronger effect = lower value 0.956 | S. cerevisiae deletion strains, locus YNL209W, strain ssb2, stronger effect = lower value 0.967 | S. cerevisiae deletion strains, locus YNL233W, strain BNI4, stronger effect = lower value 1.07 | S. cerevisiae deletion strains, locus YNL248C, strain rpa49, stronger effect = lower value 0.975 | S. cerevisiae deletion strains, locus YNL250W, strain rad50, stronger effect = lower value 0.999 | S. cerevisiae deletion strains, locus YNL271C, strain bni1, stronger effect = lower value 1.01 | S. cerevisiae deletion strains, locus YNL298W, strain CLA4, stronger effect = lower value 1.01 | S. cerevisiae deletion strains, locus YNL307C, strain MCK1, stronger effect = lower value 0.994 | S. cerevisiae deletion strains, locus YNL322C, strain KRE1 (second series), stronger effect = lower value 0.979 | S. cerevisiae deletion strains, locus YNL322C, strain KRE1, stronger effect = lower value 1.02 | S. cerevisiae deletion strains, locus YNR049C, strain mso1, stronger effect = lower value 0.961 | S. cerevisiae deletion strains, locus YNR052C, strain pop2, stronger effect = lower value 1 | S. cerevisiae deletion strains, locus YOL006C, strain TOP1, stronger effect = lower value 1.37 | S. cerevisiae deletion strains, locus YOL012C, strain htz1 1.2 | S. cerevisiae deletion strains, locus YOL147C, strain pex11, stronger effect = lower value 0.995 | S. cerevisiae deletion strains, locus YOR001W, strain rrp6, stronger effect = lower value 0.961 | S. cerevisiae deletion strains, locus YOR061W, strain CKA2, stronger effect = lower value 1.03 | S. cerevisiae deletion strains, locus YOR069W, strain VPS5, stronger effect = lower value 1.02 | S. cerevisiae deletion strains, locus YOR070C, strain gyp1, stronger effect = lower value 0.982 | S. cerevisiae deletion strains, locus YOR080W, strain dia2, stronger effect = lower value 0.98 | S. cerevisiae deletion strains, locus YOR083W, strain WHI5, stronger effect = lower value 0.958 | S. cerevisiae deletion strains, locus YOR106W, strain vam3, stronger effect = lower value 0.913 | S. cerevisiae deletion strains, locus YOR136W, strain idh2, stronger effect = lower value 1 | S. cerevisiae deletion strains, locus YOR144C, strain elg1, stronger effect = lower value 0.996 | S. cerevisiae deletion strains, locus YOR184W, strain ser1, stronger effect = lower value 1.02 | S. cerevisiae deletion strains, locus YOR231W, strain MKK1, stronger effect = lower value 1.03 | S. cerevisiae deletion strains, locus YOR265W, strain rbl2, stronger effect = lower value 0.993 | S. cerevisiae deletion strains, locus YOR270C, strain vph1, stronger effect = lower value 0.964 | S. cerevisiae deletion strains, locus YOR290C, strain snf2, stronger effect = lower value 0.934 | S. cerevisiae deletion strains, locus YOR316C, strain cot1, stronger effect = lower value 1 | S. cerevisiae deletion strains, locus YPL051W, strain arl3, stronger effect = lower value 1 | S. cerevisiae deletion strains, locus YPL078C, strain atp4, stronger effect = lower value 0.945 | S. cerevisiae deletion strains, locus YPL106C, strain sse1, stronger effect = lower value 0.964 | S. cerevisiae deletion strains, locus YPL240C, strain hsp82, stronger effect = lower value 0.987 | S. cerevisiae deletion strains, locus YPL241C, strain CIN2, stronger effect = lower value 1.02 | S. cerevisiae deletion strains, locus YPL256C, strain CLN2, stronger effect = lower value 0.994 | S. cerevisiae deletion strains, locus YPR119W, strain clb2, stronger effect = lower value 0.988 | S. cerevisiae deletion strains, locus YPR141C, strain kar3, stronger effect = lower value 0.996 | S. cerevisiae deletion strains, locus YPR163C, strain tif3, stronger effect = lower value 1 | S. cerevisiae deletion strains, locus YPR167C, strain met16, stronger effect = lower value 1.01 | S. cerevisiae deletion strains, strain wtn01, stronger effect = lower value 1.01 | S. cerevisiae strains, strain wild type, stronger effect = lower value 1.07
